Hits are enriched below; roughly 6% of the tested compounds scored in any of these assays.
D1 antagonist: blocks dopamine activation of the human D1 receptor; P21728; HEK293 TREx D1 cells, calcium flux, dopamine EC80; active compounds read low; activity change, negative = inhibition, % at 10 µM; 3.2% of 360,000 active; in the data active = activity change below about -30%
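Cells carrying a force-coupled, tetracycline-inducible human D1 receptor report calcium flux. Each well gets a 10 s baseline, compound with 180 s monitoring, then an EC80 dopamine stimulus with a second 180 s kinetic read.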
D1 PAM: enhances dopamine response at the human D1 receptor. P21728. HEK293 TREx D1 cells, calcium flux, dopamine EC20 potentiation. potentiation, % at 10 µM. 0.036% of 360,000 active. AID 504651; in the data active = potentiation above about 30%
D1 ag: human D1 receptor agonism. 1% of 360,000 active. AID 504660. HEK293 T-REx D1 cells, calcium flux, agonist mode. P21728. activation, % at 2 µM; in the data active = activation above about 30%
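Tetracycline-induced HEK293 TREx D1 cells, force-coupled to calcium signalling, were dye-loaded with a no-wash calcium kit. Compound was pin-added after a 10 s baseline. Fluorescence was read kinetically at 1 cycle/s for 180 s, with calcium rises flagged as agonism.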
DRD3 agonist: D3 dopamine receptor (human) agonism; AID 652048; 0.58% of 410,000 active; max activation, %; D3R DiscoveRx beta-arrestin cells, luminescence, 90 min; in the data active = max activation above about 30%
Target sequence (P35462 whole entry, looked up): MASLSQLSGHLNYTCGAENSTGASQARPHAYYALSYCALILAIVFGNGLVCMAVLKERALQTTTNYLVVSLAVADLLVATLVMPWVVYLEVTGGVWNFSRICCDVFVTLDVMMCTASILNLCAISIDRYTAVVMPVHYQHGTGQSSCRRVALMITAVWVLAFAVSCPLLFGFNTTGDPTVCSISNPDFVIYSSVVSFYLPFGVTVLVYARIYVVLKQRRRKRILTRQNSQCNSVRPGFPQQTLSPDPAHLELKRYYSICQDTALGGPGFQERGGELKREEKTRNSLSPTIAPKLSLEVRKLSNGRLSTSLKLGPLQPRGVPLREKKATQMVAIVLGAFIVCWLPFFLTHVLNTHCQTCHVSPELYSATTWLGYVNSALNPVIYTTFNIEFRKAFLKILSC
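Agonist mode: compounds and dopamine controls were applied to plated cells for 90 min at 37 degrees C after an overnight attachment at 1500 cells/well. Luminescent read-out followed 30 - 60 minutes at room temperature with DiscoveRx detection reagent.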
DRD3 antagonist: antagonists of human D3 dopamine receptor; D3R cells, DiscoveRx beta-arrestin luminescence, antagonist mode; active compounds read low; max response, negative = inhibition, %; 2.5% of 360,000 active; in the data active = max response below about -50%; inconclusive = no clear call, values can overlap the other calls
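Cells plated overnight at 1500 cells/well, then exposed to library compounds with dopamine controls for 90 minutes at 37 degrees C. DiscoveRx reagent added for 30–60 minutes at room temperature; luminescence read, quantitative HTS format.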
Numbers stand for hits; - = inactive; ? = inconclusive; . = no result given; ! = a repeat was not active.

SMILES	D1 antagonist	D1 PAM	D1 ag	DRD3 agonist	DRD3 antagonist
COC(=O)[C@@H](N)Cc1ccc(O)c(O)c1	-53	-	-	-	-
O=C(N/N=C/c1sc(=O)[nH]c1-[n+]1ccc2ccccc2c1)c1ccccc1[O-]	-	-	34	-	-
O=C(NCCSc1ccc(Cl)cc1)c1ccc(CN2CCOCC2)cc1	-	-	-	-	-
COc1ccc(C2=NN(CCC(=O)NCCc3ccccc3)C(=O)CC2)cc1	-	-	-	-	.
Cc1cccc(C(=O)N(Cc2ccco2)Cc2ccccc2F)c1	-	-	-	-	.
O=C(Nc1ccc2snnc2c1)Nc1cccc2ccccc12	-	-	-	-	-
CCc1nc2c(cnn2-c2ccc(Cl)cc2)c(=O)n1-c1ccc(OC)c(Cl)c1	-	-	-	-	.
CCC1(c2ccccc2)NC(=O)N(CC(=O)Nc2ccccc2N2CCCCC2)C1=O (centres undefined)	-	-	-	-	-
COc1ccc(OC)c(CN2CCN(Cc3cccc4ccccc34)CC2)c1	-67	-	-	-	-54
C1=C(CCNc2nnnn2-c2ccccc2)CCCC1	-	-	-	-	-61.4
COc1ccc(NC(=O)C2(C)Cc3c(-c4ccc5c(c4)OCO5)ccnc3O2)cn1 (centres undefined)	.	.	.	-	-53
CCOc1ccc(-c2c(C(=O)N/N=C/c3ccc(C)o3)nnn2-c2nonc2N)cc1	-	-	-	-	-
CC(C)(C)c1ccc(OCC(=O)Nc2c(C(=O)c3ccc(F)cc3)oc3ccccc23)cc1	-	-	-	-	.
COc1cc(/C=C(\C#N)C(=O)NCC2CCCO2)ccc1O (centres undefined)	-	-	-	-	-
Cc1ccc(NC(=O)Cn2nc([N+](=O)[O-])c(Br)c2C)cc1C	-32.5	-	-	-	-
COc1cc(OC)cc(-c2nc3n(n2)C(c2ccccc2)C(C(N)=O)=C(C)N3)c1 (centres undefined)	-	-	-	-	.
COc1ccccc1N1CCN(C(=O)c2ccc3[nH]c(C)c(C)c3c2)CC1	-	-	-	-	-
COc1ccc(NC(=O)c2oc3ccccc3c2NC(=O)COc2ccc(C(C)C)cc2)c(OC)c1	-	-	-	-	.
CCCNc1c(F)c(F)c2c(C)c3ccccc3nc2c1F	-	-	41	-	-
CC1CCN(S(=O)(=O)c2cccc(C(=O)N3CCN(c4ccc(F)cc4)CC3)c2)CC1	-39.0	-	-	-	-
COc1ccc(CN2C3CCCC2CC(NC(=O)Nc2cccc(C)c2)C3)cc1 (centres undefined)	-	-	-	-	-78
Cc1cccc(NC(=S)NC2CC3CCCC(C2)N3Cc2ccccc2)c1C (centres undefined)	-	-	-	-	-100
O=C(NCc1ccc(Cl)cc1)C1CCCN(c2ncnc3onc(-c4ccc(F)cc4)c23)C1 (centres undefined)	-	-	-	-	.
Cc1[nH]n2c(=O)c(C#N)c(-c3ccccc3)nc2c1-c1ccccc1	-	-	-	-	-60
Cc1ccc(N(C)S(=O)(=O)c2ccc3[nH]c(=O)ccc3c2)cc1	-	-	-	-	.
SMILES	D1 antagonist	D1 PAM	D1 ag	DRD3 agonist	DRD3 antagonist
COc1ccc(-c2cc(C(=O)NC(Cc3cc4ccccc4[nH]3)C(=O)O)c(C)o2)cc1OC (centres undefined)	-	-	-	36	-
CCOc1ccc(CNC(=O)c2cccc(NC(=O)C3=C(C)OCCS3)c2)cc1	-	-	-	-	-
COc1ccc(Br)cc1S(=O)(=O)N(CC(=O)N1CCOCC1)c1ccccc1	-	-	-	-	-120
COc1ccc(N=Cc2c(OC)ccc3ccccc23)cc1	.	.	.	-	-
Cc1cc(C(=O)NNC(=O)CCN2CCN(c3ccccc3)CC2)c2ccccc2n1	-	-	-	-	?
CCCCCn1c(C(C)NC(=O)CCC)nc2ccccc21 (centres undefined)	-30	-	-	-	-
O=C(Nc1ccccc1Cl)[C@H](CSCc1ccccc1)N1Cc2ccccc2C1=O	-	-	-	-	.
O=Cc1ccccc1OCCOc1ccc([N+](=O)[O-])cc1	-31	-	-	-	-
Cc1ccc(O)c(NC(=S)NC(=O)Cc2ccc(Cl)cc2)c1	-62	-	96	-	?
COc1ccc(/C(C)=N/NC(=O)Cn2nc([N+](=O)[O-])cc2C)cc1	-	-	-	51	-

Bioassay records as filed in PubChem BioAssay.
